Experimental data published in PubChem BioAssay.
Calls of active or inactive are those of the source.

Legend:
[1] = binders of probe aFSTL3 on microarray, primary screen, stem cell growth factor project, biochemical, small-molecule microarray, fluorescence 635/667 (AID 1064); conditions: higher = more signal;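 note: measures binding of the biotinylated anti-FSTL3 antibody to printed compounds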
[2] = binders from COS7 lysate, DM2A8 probe, primary screen, torsin A project, cell lysate, small-molecule microarray, fluorescence 635/667 (AID 1065); conditions: higher = more signal, COS7 lysate expressing mutant human TOR1A
[3] = binders of probe aFGF2 on microarray, primary screen, stem cell growth factor project, biochemical, small-molecule microarray, fluorescence 635/667 (AID 1067); conditions: higher = more signal;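 note: measures binding of biotinylated aFGF2 protein to printed compounds on slides; z-score merges feature fluorescence and signal-to-noise across triplicate slides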
[4] = binders of probe aFGF10 on microarray, primary screen, stem cell growth factor project, biochemical, small-molecule microarray, fluorescence 635/667 (AID 1071); conditions: higher = more signal;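 note: score merges 667 nm spot intensity and signal to noise from triplicate slides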
[5] = target: Neurogenic locus notch homolog protein 2 (Homo sapiens) (UniProt Q04721); test: Notch2 binders on small-molecule microarrays, primary screen, biochemical, small-molecule microarray, 635 nm fluorescence, stem cell growth factors (AID 1073); conditions: Notch2 binding, higher = more signal
[6] = target: Pro-neuregulin-1, membrane-bound isoform (Homo sapiens) (UniProt Q02297); test: NRG1 binders on small-molecule microarrays, primary screen, psychiatric disease protein project, biochemical, small-molecule microarray, fluorescence 635/667 (AID 1075); conditions: NRG1 binding, 635 nm fluorescence, higher = more signal;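 note: score combines 667 nm spot fluorescence with signal to noise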
[7] = test system: Neuregulin-1 EGF-like domain; test: binders of neuregulin-1 EGF-like domain, primary screen, biochemical, small-molecule microarray, 635 nm fluorescence (AID 1081); conditions: small-molecule microarray binding, higher = more signal;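 note: binding of the protein to compounds printed on small-molecule microarray slides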
[8] = FRG1 promoter luciferase signal modulators, primary screen, FRG1 inhibition for FSHD, cell-based, C2C12 myotubes, firefly/Renilla luciferase, luminescence (AID 1084); conditions: higher = more signal, called active from +8 up or from −8 down
[9] = binders of probe aFST on microarray, primary screen, stem cell growth factor project, biochemical, small-molecule microarray, fluorescence 635/667 (AID 1086); conditions: higher = more signal;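 note: score merges 667 nm fluorescence with signal-to-noise of each printed compound spot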
[10] = binders of probe aHhip on microarray, primary screen, stem cell growth factor project, biochemical, small-molecule microarray, fluorescence 635/667 (AID 1087); conditions: higher = more signal;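 note: score merges spot fluorescence at 667nm with spot signal to noise ratio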

Chain of Pro-neuregulin-1, membrane-bound isoform (Homo sapiens) (Q02297 whole entry, looked up, the tested form may be a part, canonical isoform): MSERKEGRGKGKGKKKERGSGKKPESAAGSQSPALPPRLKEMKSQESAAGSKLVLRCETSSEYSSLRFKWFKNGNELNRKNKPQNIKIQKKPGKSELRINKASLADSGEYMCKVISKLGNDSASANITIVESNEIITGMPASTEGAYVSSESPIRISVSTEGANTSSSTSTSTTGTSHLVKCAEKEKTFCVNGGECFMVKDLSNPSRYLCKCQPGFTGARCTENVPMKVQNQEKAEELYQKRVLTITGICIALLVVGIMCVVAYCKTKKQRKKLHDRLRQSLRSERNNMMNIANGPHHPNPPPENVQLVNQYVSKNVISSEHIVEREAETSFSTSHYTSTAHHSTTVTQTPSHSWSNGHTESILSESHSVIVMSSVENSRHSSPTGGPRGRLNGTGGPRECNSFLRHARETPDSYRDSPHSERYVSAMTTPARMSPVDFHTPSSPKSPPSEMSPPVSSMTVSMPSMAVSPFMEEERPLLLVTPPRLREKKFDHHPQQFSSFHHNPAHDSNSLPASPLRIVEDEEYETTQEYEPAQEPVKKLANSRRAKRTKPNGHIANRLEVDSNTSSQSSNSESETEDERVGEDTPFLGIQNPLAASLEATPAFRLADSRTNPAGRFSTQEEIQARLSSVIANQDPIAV
Chain of Neurogenic locus notch homolog protein 2 (Homo sapiens) (Q04721 whole entry, looked up, canonical isoform): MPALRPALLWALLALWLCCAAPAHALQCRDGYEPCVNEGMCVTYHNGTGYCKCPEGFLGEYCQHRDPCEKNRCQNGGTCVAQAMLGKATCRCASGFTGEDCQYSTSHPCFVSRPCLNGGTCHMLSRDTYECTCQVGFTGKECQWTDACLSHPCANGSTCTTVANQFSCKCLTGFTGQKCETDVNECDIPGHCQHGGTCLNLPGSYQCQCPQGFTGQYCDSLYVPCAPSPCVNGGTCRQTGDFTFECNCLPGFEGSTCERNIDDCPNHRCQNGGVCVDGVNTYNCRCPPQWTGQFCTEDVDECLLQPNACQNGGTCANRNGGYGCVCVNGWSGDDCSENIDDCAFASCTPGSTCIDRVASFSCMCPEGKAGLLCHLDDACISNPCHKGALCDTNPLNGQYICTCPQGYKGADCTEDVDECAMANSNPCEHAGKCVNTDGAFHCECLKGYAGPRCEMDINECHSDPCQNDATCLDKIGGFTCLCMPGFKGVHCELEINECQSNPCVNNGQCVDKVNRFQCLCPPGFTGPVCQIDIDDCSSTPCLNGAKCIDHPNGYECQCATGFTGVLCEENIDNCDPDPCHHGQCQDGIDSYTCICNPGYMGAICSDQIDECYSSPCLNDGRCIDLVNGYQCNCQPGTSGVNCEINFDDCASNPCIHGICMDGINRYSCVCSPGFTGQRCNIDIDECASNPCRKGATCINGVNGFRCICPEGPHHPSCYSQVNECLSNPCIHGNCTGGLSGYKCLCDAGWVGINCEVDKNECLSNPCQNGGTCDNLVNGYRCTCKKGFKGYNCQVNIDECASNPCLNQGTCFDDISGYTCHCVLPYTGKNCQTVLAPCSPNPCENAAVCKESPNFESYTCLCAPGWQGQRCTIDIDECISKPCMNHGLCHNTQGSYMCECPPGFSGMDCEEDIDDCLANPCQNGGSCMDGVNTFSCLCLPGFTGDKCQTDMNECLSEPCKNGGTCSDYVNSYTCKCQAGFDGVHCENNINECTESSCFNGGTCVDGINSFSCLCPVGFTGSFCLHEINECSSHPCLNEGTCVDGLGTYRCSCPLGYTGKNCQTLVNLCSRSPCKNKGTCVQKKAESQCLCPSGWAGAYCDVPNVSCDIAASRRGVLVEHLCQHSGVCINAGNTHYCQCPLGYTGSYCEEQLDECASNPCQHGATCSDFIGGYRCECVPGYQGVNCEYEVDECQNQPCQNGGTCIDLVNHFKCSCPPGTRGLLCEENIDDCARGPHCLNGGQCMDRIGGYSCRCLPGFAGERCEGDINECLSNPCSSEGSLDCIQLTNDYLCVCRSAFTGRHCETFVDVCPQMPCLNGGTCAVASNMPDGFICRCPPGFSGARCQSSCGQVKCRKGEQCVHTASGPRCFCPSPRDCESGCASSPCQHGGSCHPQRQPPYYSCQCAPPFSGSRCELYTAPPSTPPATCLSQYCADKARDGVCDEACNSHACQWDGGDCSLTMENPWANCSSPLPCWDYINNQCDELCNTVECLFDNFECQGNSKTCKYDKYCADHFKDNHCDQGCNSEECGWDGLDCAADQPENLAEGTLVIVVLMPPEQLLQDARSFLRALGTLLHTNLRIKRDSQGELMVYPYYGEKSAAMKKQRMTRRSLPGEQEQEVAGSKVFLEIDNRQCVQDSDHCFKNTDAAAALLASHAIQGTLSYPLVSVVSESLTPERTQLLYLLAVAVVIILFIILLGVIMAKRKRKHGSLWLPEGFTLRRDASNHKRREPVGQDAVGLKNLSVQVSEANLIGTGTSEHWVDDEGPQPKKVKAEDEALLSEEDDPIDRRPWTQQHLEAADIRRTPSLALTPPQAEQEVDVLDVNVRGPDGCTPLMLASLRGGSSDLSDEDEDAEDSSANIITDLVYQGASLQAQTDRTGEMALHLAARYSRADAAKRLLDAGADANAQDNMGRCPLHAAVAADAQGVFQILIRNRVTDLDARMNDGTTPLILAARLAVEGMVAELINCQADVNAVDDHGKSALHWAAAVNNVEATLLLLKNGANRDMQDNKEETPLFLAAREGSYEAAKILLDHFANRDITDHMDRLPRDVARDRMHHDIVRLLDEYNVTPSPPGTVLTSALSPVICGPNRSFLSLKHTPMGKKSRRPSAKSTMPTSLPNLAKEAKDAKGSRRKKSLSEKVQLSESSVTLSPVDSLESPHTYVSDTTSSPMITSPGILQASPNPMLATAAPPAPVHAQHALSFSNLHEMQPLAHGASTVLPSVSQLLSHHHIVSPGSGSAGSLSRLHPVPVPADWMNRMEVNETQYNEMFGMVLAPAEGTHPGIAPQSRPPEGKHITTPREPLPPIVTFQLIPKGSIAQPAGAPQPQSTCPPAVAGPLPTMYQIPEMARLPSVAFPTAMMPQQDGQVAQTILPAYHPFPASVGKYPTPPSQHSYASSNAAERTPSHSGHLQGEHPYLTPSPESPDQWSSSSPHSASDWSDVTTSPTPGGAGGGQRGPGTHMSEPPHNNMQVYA

Row | Structure (SMILES) | composite z-score [1] | composite z-score [2] | composite z-score [3] | composite z-score [4] | composite z-score [5] | composite z-score [6] | composite z-score [7] | z-score [8] | composite z-score [9] | composite z-score [10]
1 | CCOC(=O)CCN1C(=O)[C@H]2[C@H]3[C@H](O)C=CC(=O)[C@@H]3CC[C@H]2C1=O | -0.619 | 0.153 | -0.108 | 0.408 | 0.25 | 0.262 | -0.0122 | -0.451 (inactive) | -0.0371 | -0.374
2 | CCOC(=O)NN=C1C[C@@H](O)[C@@H](O)[C@@H]2[C@@H]3C(=O)N(C4CCCCC4)C(=O)[C@@H]3CC[C@@H]12 | -0.236 | 0.584 | -0.194 | 0.469 | 0.489 | -0.123 | -0.424 | -0.371 (inactive) | 0.554 | -0.132
3 | CN(C)CCCNC(=O)[C@@H]1c2ccccc2C(=O)N(Cc2cc(F)cc(C(F)(F)F)c2)[C@H]1c1ccc(CO)cc1 | 1.11 | 1.01 | -0.0692 | -0.436 | 0.102 | 1.33 | 1.36 | -1.19 (inactive) | -0.186 | 0.316
4 | COC(=O)[C@H](C)NC(=O)[C@@H](C)CO | -0.329 | 1.2 | -0.116 | 0.75 | 0.591 | 0.515 | 1.04 | -0.256 (inactive) | 0.357 | 0.316
5 | CC(C)[C@@H](OCc1ccccc1)[C@H](C)C=NO[C@H](C)c1cn([C@H](CO)Cc2ccccc2)nn1 | -0.479 | 0.227 | -0.228 | 0.616 | 0.397 | -0.154 | 0.658 | -0.757 (inactive) | 0.344 | -0.409
6 | CO[C@H]1COC(=O)[C@H](C)NC(=O)[C@@H](C)COC(=O)CC=C[C@@H]1C | -0.618 | 1.06 | -0.116 | 0.409 | -0.0804 | -0.194 | 0.547 | -0.599 (inactive) | 0.0356 | -0.434
7 | CC(C)CN1CCc2nc(-c3ccccc3)c3c(c2CC1)CO[C@@H](C)C3 | 0.0816 | 0.252 | -0.0594 | 0.309 | 0.834 | -0.117 | 0.132 | -0.867 (inactive) | 0.594 | 0.394
8 | CCOC(=O)[C@H](CC(C)C)NC(=O)CCC1CC(OC(=O)NCc2cccc3ccccc23)CC2(CCCC(COC(=O)NCCc3ccccc3OC)O2)O1 (stereo not given in full) | -0.414 | 0.301 | -0.108 | 0.433 | 1.14 | 0.174 | 0.882 | 0.0171 (inactive) | 0.402 | -0.134
9 | N#Cc1ccc(NN2C(C(O)c3cc(C(F)(F)F)cc(C(F)(F)F)c3)C=CC3C(=O)N(c4ccccc4)C(=O)C32)cc1 (stereo not given) | 0.0678 | 0.517 | 0.116 | 0.668 | 1.27 | 1.97 | 1.22 | 0.474 (inactive) | 0.785 | 0.357
10 | O=C1[C@H]2[C@H]3[C@H](O)[C@H](O)CC(=NO[C@@H]4O[C@H](CO)[C@@H](O)[C@H](O)[C@H]4O)[C@@H]3CC[C@H]2C(=O)N1Cc1ccc2c(c1)OCO2 | -0.401 | -0.271 | -0.166 | 0.112 | 0.737 | 0.542 | 0.974 | 0.118 (inactive) | 0.181 | -0.201
11 | C=C(/C(=C/C[C@H](OC(C)=O)c1ccc(OCCO)cc1)c1cnc2ccccc2c1)C(C)C | -0.195 | 0.214 | -0.122 | 1.11 | 1.01 | 0.69 | 1 | 0.372 (inactive) | 0.182 | -0.333
12 | C#CCCCON=C1C[C@@H](O)[C@@H](O)[C@@H]2[C@@H]3C(=O)N(Cc4ccccc4)C(=O)[C@@H]3CC[C@H]12 | -0.304 | 0.251 | -0.116 | 0.317 | 0.69 | 0.197 | -0.0787 | -0.0765 (inactive) | 0.149 | -0.169
13 | O=C1O[C@@H](c2ccccc2)[C@@H](c2ccccc2)N2[C@@H](c3ccc(O)cc3)[C@]3(C(=O)Nc4ccccc43)[C@@H](C(=O)O)[C@H]12 | -0.149 | 0.227 | -0.0969 | 0.46 | 0.0863 | 1.67 | 1.08 | -1.09 (inactive) | 0.231 | -0.0212
14 | O=C1[C@H]2[C@H]3[C@H](O)[C@H](O)CC(=NO[C@@H]4O[C@H](CO)[C@@H](O)[C@H](O)[C@H]4O)[C@@H]3CC[C@H]2C(=O)N1Cc1ccccc1 | -0.466 | 1.08 | -0.074 | 0.312 | 0.595 | -0.516 | -0.9 | -0.7 (inactive) | 0.756 | -0.0994
15 | CC(C)CON=C1C[C@@H](O)[C@@H](O)[C@@H]2[C@@H]3C(=O)N([C@@H](C)c4ccccc4)C(=O)[C@@H]3CC[C@H]12 | -0.572 | -0.0881 | -0.0156 | 0.915 | 1.01 | 0.561 | 1.1 | -0.997 (inactive) | 0.629 | 0.21
16 | CC(C)N1CC=CC23O[C@@H]4C=CCCOC(=O)C4[C@H]2C(=O)N(CCCCCCO)[C@@H]3C1=O (stereo not given in full) | 0.487 | -1.93 | -0.141 | -0.671 | -1.17 | 1.2 | 0.896 | -0.121 (inactive) | -0.357 | -0.236
17 | CCCCc1nc2c(c3c1C[C@H](C)OC3)CN(CCC(C)C)CC2 | -0.578 | 0.252 | -0.0687 | 0.509 | 1.16 | 0.788 | 1.17 | 0.607 (inactive) | 0.295 | -0.199

Row | Structure (SMILES) | composite z-score [1] | composite z-score [2] | composite z-score [3] | composite z-score [4] | composite z-score [5] | composite z-score [6] | composite z-score [7] | z-score [8] | composite z-score [9] | composite z-score [10]
18 | CCCNC(=O)[C@@H]1c2ccccc2C(=O)N(c2ccc(C)cn2)[C@H]1c1ccc(CO)cc1 | 0.901 | 0.0211 | -0.176 | -0.857 | -1.01 | -0.465 | 1.4 | 0.213 (inactive) | -0.348 | -0.258
19 | CC(C)NC(=O)[C@@H]1c2ccccc2C(=O)N(CC23CC4CC(CC(C4)C2)C3)[C@H]1c1ccc(CO)cc1 | -0.438 | -0.0125 | -0.0277 | 0.0767 | 1.38 | 0.93 | 1.27 | -3.34 (inactive) | 0.839 | -0.434
20 | O=C1C2C=CC(C(O)c3ccc([N+](=O)[O-])cc3)N(Nc3ccc([N+](=O)[O-])cc3)C2C(=O)N1c1ccccc1 (stereo not given) | 0.25 | -0.0145 | 0.154 | 1.13 | 1.63 | 1.55 | 1.17 | -0.164 (inactive) | 1.02 | 0.178
21 | O=C1C[C@@H](O)[C@@H](O)[C@@H]2[C@@H]3C(=O)N(Cc4ccc5c(c4)OCO5)C(=O)[C@@H]3CC[C@@H]12 | -0.612 | 0.196 | -0.149 | 0.833 | 0.651 | -0.13 | 0.568 | 0.324 (inactive) | 0.278 | 0.065
22 | O=C1c2ccccc2[C@@]2(Cc3ccccc3N(C3CC3)C2=O)[C@H](c2ccc(CO)cc2)N1Cc1ccccc1C(F)(F)F | 0.748 | -0.686 | -0.0507 | 0.157 | -1.11 | 0.809 | -0.0465 | -0.455 (inactive) | -0.0438 | 0.151
23 | CC(C)C[C@@H]1NC(=O)[C@H]2C[C@@H](C(=O)NCCCCCCN(C)C)[C@@H](c3cccc(OCCO)c3)N2C1=O | 0.293 | 1.55 | -0.0173 | 0.789 | 0.873 | 0.528 | 0.781 | 3.77 (inactive) | 0.256 | -0.156
24 | C=C(/C(=C/C[C@H](OC(=O)c1ccncc1)c1ccc(OCCO)cc1)c1cnc2ccccc2c1)C(C)C | -0.185 | 0.727 | -0.047 | 1.09 | 1.29 | 0.7 | 1.13 | 1.66 (inactive) | 0.552 | -0.0296
25 | C=CCC(OC(C)=O)[C@@H]1[C@@H](N(Cc2cc3ccccc3o2)C(=O)Cc2ccc(F)cc2)c2cc(OCCCO)ccc2N1C(=O)Cc1ccc(OC)cc1 (stereo not given in full) | -0.115 | 0.102 | -0.0409 | 0.351 | -0.383 | 0.16 | -0.707 | -2.16 (inactive) | -0.0711 | 0.0373
26 | CCOC(=O)[C@H](Cc1ccccc1)NC(=O)CCC1CC(OC(=O)NCc2ccc3c(c2)OCO3)CC2(CCCC(COC(=O)NCc3cccc(C(F)(F)F)c3)O2)O1 (stereo not given in full) | -0.353 | 0.226 | -0.0985 | 0.0907 | 0.981 | 0.0527 | 0.481 | -0.0878 (inactive) | 0.348 | -0.0645
27 | C[C@H](c1ccccc1)N1C(=O)[C@H]2[C@H]3[C@H](O)[C@H](O)CC(=O)[C@@H]3CC[C@H]2C1=O | -0.019 | 0.242 | -0.0675 | 0.341 | 0.433 | -0.117 | 0.263 | -0.243 (inactive) | 0.0924 | 0.0274
28 | CC(C)[C@H](NC(=O)OC(C)(C)C)[C@@H](O)CC(=O)OC(C)(C)C | -0.273 | -0.584 | -0.116 | -0.267 | -0.756 | -0.739 | -1.18 | 0.0293 (inactive) | -0.357 | 0.0881
29 | O=C1[C@H]2[C@H]3[C@H](O)[C@H](O)CC(=NO[C@@H]4O[C@H](CO)[C@@H](O)[C@H](O)[C@H]4O)[C@H]3CC[C@H]2C(=O)N1Cc1ccccc1 | -0.658 | 0.0571 | -0.116 | 0.602 | 1.4 | -0.328 | 0.0944 | 0.632 (inactive) | 0.564 | 0.199
30 | CC(=O)OC[C@H]1O[C@H](C#CCCCc2ccccc2)C=C[C@@H]1OC(C)=O | -0.0129 | 0.105 | -0.083 | 0.73 | 0.2 | 0.505 | 0.765 | -0.13 (inactive) | -0.206 | 0.351
31 | CO[C@@H]1COC(=O)[C@H](C)NC(=O)[C@@H](C)COC(=O)CCC[C@H]1C | -0.438 | 0.402 | -0.116 | 0.686 | 0.183 | -0.0231 | 1.13 | 0.227 (inactive) | -0.163 | -0.0296
32 | CN(C)CCCNC(=O)[C@@H]1c2ccccc2C(=O)N(Cc2ccccc2)[C@H]1c1ccc(CO)cc1 | 0.532 | -0.338 | 0.311 | -0.343 | -1.08 | -0.0367 | 0.571 | -1.01 (inactive) | 0.178 | -0.363
33 | CO[C@H]1COC(=O)CC=C[C@H](C)[C@@H](NS(=O)(=O)c2ccc(C)cc2)COC(=O)CC=C[C@@H]1C | -0.599 | 0.871 | -0.134 | 0.339 | 0.381 | -0.425 | -0.377 | -1.15 (inactive) | -0.197 | -0.0994
